40 molecules from PubChem BioAssay (NCATS) can be followed below.

Records with an inconclusive call do not appear. Active and inactive are the calls of the source. The call rests on the fitted dose curve; in most records, active means well fitted cell-killing curve with a large enough effect; inconclusive means small, poorly fitted or top-dose-only effect, or effect the other way; inactive means no such curve, though single readings can be large or run the other way.
Potency means the concentration at half of the fitted maximal effect.

The assay can be described thus: Viability qHTS for spleen associated tyrosine kinase inhibitor (SYKi) naive MV4-11 cells (AID 1963823). Further: nearly all actives have a fitted effect of over 40% in size. To be noted: MV4-11 AML viability, CellTiter-Glo luminescence, 72 h; series mostly up to 45 µM; viability (% of control): at the top concentration. The text has this: Department of Medicine, Hematology/Oncology
University Hospital Frankfurt, Germany.
Trials have shown promising clinical activity of the selective SYK inhibitor entospletinib in patients with high expressing HOXA9/MEIS1 acute leukemias. As the development of resistance mechanisms is a common problem in the use of targeted drugs, we performed a chemical library screen to identify drug sensitivities in SYK inhibitor resistant AML cells. […] Glucocorticoids are potent immunosuppressants which work in part by inhibiting the transcription of cytokine genes.
Described herein is a viability screen to look for activity in the SYK inhibitor naive cell line against four NCATS compound libraries (MIPE 5.0, NPC, NPACT, and Kinase) totaling 11372 compounds. Active hits were reacquired for confirmation and further secondary assay testing.
SEQUENCE No. (e.g., 1, 2, 3, etc.); […] (e.g., Cells, Incubation, Reagent, etc.); VALUE; DESCRIPTION.
1; Media; 2uL; white, solid-bottom Corning assay plate.
2; Compounds; 23nL; Echo acoustic dispenser.
3; Cell; 5uL; 500 cells per well.
4: Incubation; 72hr; 37 C, 5% CO2, 95% humidity.
5; Reagent; 3uL; CellTiter-Glo reagent (Promega).
6; Incubation; 10min; room temperature.
7; Detection; Luminescence; ViewLux plate reader (PerkinElmer).
NOTES (numbers refer to Sequence numbers above
1. Quantitative high-throughput screening (qHTS) of small molecule compounds was conducted on naive SYKi MV4-11 cell line.
2. Twenty-three nanoliter of small molecule compounds were added to each assay plates using the Echo acoustic dispenser (Beckman Coulter).
3. Cells were seeded into the assay plates at a final density of 500 cells in 5uL of media per well using the Multi-drop Combi dispenser.
4. Plates were covered with stainless steel gasketed lids and incubated for 72 hours at standard cell culture conditions.
5. Viability was assessed by adding 3uL of CellTiter-Glo detection reagent (Promega).
6. Plates were covered with gasket lids and incubated for 10 minutes at room temperature.
7. Luminescence was measured on a ViewLux plate reader (PerkinElmer).
Take `COC12C(COC(N)=O)C3=C(C(=O)C(C)=C(N)C3=O)N1CC1C2N1C` (stereo not given): the Potency was 0.59 µM (active).

As to `CN1CCC(O)(c2ccc(F)cc2)C(C(=O)c2ccc(F)cc2)C1` (stereo not given), the “viability (% of control)” value was 74.5% (inactive).

On to `Oc1cc(Cl)ccc1Oc1ccc(Cl)cc1Cl`, for which the Potency is 19.7 µM (active).

In the case of `COc1cc(C(=O)O[C@H]2[C@@H]3C=CO[C@@H](O[C@@H]4O[C@H](CO)[C@@H](O)[C@H](O)[C@H]4O)[C@@H]3[C@@]3(CO)O[C@@H]23)ccc1O`, the “viability (% of control)” value was 66.9% [at 17.3 µM] (inactive).

As for `COc1ccn(C)c(=O)c1C#N`, the “viability (% of control)” value was 83.1% [at 91.9 µM] (inactive).

As to `O=C(CCl)c1ccc(Cl)cc1Cl`, the “viability (% of control)” value was 82.5% (inactive).

For `CC(O)CN1CCN(CC(=O)[O-])CCN(CC(=O)[O-])CCN(CC(=O)[O-])CC1.[Gd+3]` (stereo not given), the “viability (% of control)” value was 91.5% (inactive).

Turning to `CC[N+]1(CCOC(=O)C(O)(c2ccccc2)c2ccccc2)CCCCC1`, the “viability (% of control)” value is 74.1% (inactive).

On to `O=C(CCCN1CCC2(CC1)C(=O)NCN2c1ccccc1)c1ccc(F)cc1`, for which the “viability (% of control)” value is 62.5% (inactive).

As for `C/C=C(\C)C(=O)OC1C(C)OC(OC2C(C)OC(OC3CCC4(C)C(=CCC5C4CCC4(C)C(C(C)OC6OC(COC7OC(CO)C(O)C(O)C7O)C(O)C(O)C6O)CCC54O)C3)CC2OC)C(O)C1OC` (stereo not given), the viability (% of control) is 78.5% [at 9.25 µM] (inactive).

As for `CC1NCCOC1c1ccccc1` (stereo not given), the “viability (% of control)” value is 105% (inactive).

For `CC(=O)O[C@@H]1[C@H]2CC[C@H]3[C@@](C)(O)[C@@H]4C[C@H](O)C(C)(C)[C@@]4(O)[C@H](O)C[C@@]13C[C@@]2(C)O`, the “viability (% of control)” value was 73% [at 17.3 µM] (inactive).

Consider `CCCCCCC(C)(C)c1cc(O)c2c(c1)OC(C)(C)C1CC=C(CO)C[C@H]21` (stereo not given in full), for which the Potency was 1.18 µM (active).

On to `COC(=O)[C@@]12C(=O)C(C)C(=O)[C@]1(C)C(C)=C[C@H]1[C@]3(C=O)CC[C@H](OC(C)=O)C(C)(C)[C@H]3CC[C@@]12C` (stereo not given in full), for which the “viability (% of control)” value was 56.9% [at 17.3 µM] (inactive).

Turning to `C=C1C(=O)CC2OC2(C)CC2OC(=O)C(=C)C2C(O)C1OC(=O)/C(C)=C\C` (stereo not given), the Potency is 0.508 µM (active).

Take `CC[N+](CC)(CC)CC`: the “viability (% of control)” value is 95.5% (inactive).

With `CCCN1CCO[C@H]2c3cc(O)ccc3OC[C@@H]21`, the “viability (% of control)” value was 70.2% (inactive).

Consider `CCCCCCCCCC(CC)c1ccc(S(=O)(=O)O)cc1` (stereo not given), for which the Potency is 7.7 µM (active).

As to `C[C@@H]1CC[C@@]2(OC1)O[C@H]1C[C@H]3[C@@H]4CC=C5C[C@@H](O[C@@H]6O[C@H](CO)[C@@H](O[C@@H]7O[C@@H](C)[C@H](O)[C@@H](O)[C@H]7O)[C@H](O)[C@H]6O[C@@H]6O[C@@H](C)[C@H](O)[C@@H](O)[C@H]6O)CC[C@]5(C)[C@H]4CC[C@]3(C)[C@H]1[C@@H]2C`, the Potency is 1.66 µM (active).

On to `C[C@@H](N)[C@@H](O)c1ccccc1`, for which the “viability (% of control)” value is 72.6% (inactive).

Regarding `c1cncc(OC[C@@H]2CCN2)c1`, the “viability (% of control)” value is 45.9% (inactive).

As to `CC(C)(O)/C=C/C(=O)[C@](C)(O)[C@H]1[C@H](O)C[C@@]2(C)[C@@H]3CC=C4[C@@H](C=C(O)C(=O)C4(C)C)[C@]3(C)C(=O)C[C@]12C`, the Potency is 0.0596 µM (active).

Regarding `CO[C@H]1[C@H](O)[C@H](O[C@H]2CC[C@]3(C)C4CC[C@]5(C)[C@H](C6=CC(=O)OC6)CC[C@]5(O)C4CC[C@@H]3C2)O[C@@H](C)[C@@H]1O` (stereo not given in full), the Potency was 0.0252 µM (active).

On to `CCN1CCCC1CNC(=O)C(O)(c1ccccc1)c1ccccc1` (stereo not given), for which the “viability (% of control)” value was 71.2% (inactive).

On to `FC(F)(F)c1cccc(C2=CCN(CCc3ccc4ccccc4c3)CC2)c1`, for which the “viability (% of control)” value was 79.7% (inactive).

Turning to `CC1(C)C(=O)N(c2ccc(C#N)c(C(F)(F)F)c2)C(=S)N1Cc1ccc(-c2cn[nH]n2)cc1`, the Potency was 16.6 µM (active).

Turning to `N=c1c2c(-c3ccccc3)c(-c3ccccc3)n(Cc3ccccc3)c2ncn1C1CCC(O)CC1` (stereo not given), the Potency is 0.525 µM (active).

With `O=[N+]([O-])/N=C1\NCCN1Cc1ccc(Cl)nc1`, the “viability (% of control)” value was 76.9% (inactive).

As for `C=C(C)[C@@H]1CCC(C)=C[C@H]1c1c(O)cc(CCCCC)cc1O`, the Potency was 20.9 µM (active).

For `O=C(O)CCCc1ccc(N(CCCl)CCCl)cc1`, the “viability (% of control)” value was 78% (inactive).

In the case of `Nc1ccccc1C(=O)O`, the “viability (% of control)” value is 79% (inactive).

Turning to `C[C@H]1O[C@@H](O[C@H]2CC[C@]3(C=O)C4CC[C@]5(C)[C@@H](C6=CC(=O)OC6)CC[C@]5(O)[C@@H]4CC[C@]3(O)C2)C[C@@H](O)[C@@H]1O` (stereo not given in full), the Potency is 0.0563 µM (active).

Consider `Fc1cc(F)c2c(c1)[C@H]1C=CC[C@H]1C(c1cccnc1)N2` (stereo not given in full), for which the Potency was 2.91 µM (active).

In the case of `C=CCN1CC[C@]23c4c5ccc(O)c4O[C@H]2[C@@H](O)CC[C@@]3(O)[C@H]1C5`, the “viability (% of control)” value was 53.5% (inactive).

Regarding `CC(C)(O)C(Cl)(Cl)Cl`, the “viability (% of control)” value was 91.1% (inactive).

Regarding `CSCC[C@@H](NC(=O)[C@@H](Cc1ccccc1)NC(=O)CNC(=O)CNC(=O)[C@@H](N)Cc1ccc(O)cc1)C(=O)O`, the “viability (% of control)” value was 85.1% (inactive).

As for `Cc1cccc(NC(=O)N[C@H]2CN(C)c3ccccc3C(c3ccccc3)=N2)c1`, the Potency was 25.9 µM (active).

`CC(NC(C)(C)C)C(=O)c1cccc(Cl)c1` (stereo not given): the Potency entry is “inactive”.

On to `C[C@]12CC[C@H](O)C[C@H]1CC[C@@H]1[C@@H]2[C@H](O)C[C@]2(C)[C@@H](c3ccc(=O)oc3)CC[C@]12O`, for which the Potency is 0.0184 µM (active).

Take `CN1C(=O)COc2c(C(=O)NC3CN4CCC3CC4)cc(Cl)cc21` (stereo not given): the “viability (% of control)” value is 63.1% (inactive).
